Results as given in PubChem BioAssay AID977606 (Broad Institute, 2014).
In all, about 1,500 compounds went through this assay and about 430 (29%) were called active. A selection follows. Potency and affinity values are given separately. Values without a mark were called inactive. How the calls were made is not given here.

assay: insulin secretion activators without glucose, dose response, counter-screen for glucose-dependent insulin secretion activators, cell-based, INS-1E, Gaussia luciferase, luminescence, cherry-pick (AID 977606); settings: INS-1E Gaussia luciferase insulin secretion, no glucose, 100% = twice neutral-control luminescence; series mostly up to 35 µM; activation: at the top concentration;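 further: 0% = median of neutral control wells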

| SMILES | activation |
| --- | --- |
| Cc1ccc(S(=O)(=O)N(CC(=O)Nc2ccc(C)cc2C)C(=O)N2CCN(C)CC2)cc1 | 7.3% |
| CCC(c1nnnn1-c1ccc2c(c1)OCCO2)N1CCc2ccccc2C1 (centres undefined) | -4.74% |
| CCOc1cc(CNc2cccc3[nH]c(C)nc23)ccc1OC | -6.58% |
| CCOC(=O)c1cnc2ccc(OCC)cc2c1N1CCN(c2ccccc2)CC1 | 4.79% |
| O=C(Nc1cccnc1)c1cnn2c(C(F)F)cc(C3CC3)nc12 | -8.04% |
| C[C@@H]1CN([C@H](C)CO)C(=O)Cc2cc(NC(=O)CCCN(C)C)ccc2O[C@H]1CN(C)Cc1ccc(-c2ccccc2)cc1 | 36.9% |
| C[C@H]1CN([C@@H](C)CO)C(=O)c2ccccc2-c2ccccc2CO[C@@H]1CN(C)Cc1cccc(C(F)(F)F)c1 | 1.11% |
| C[C@@H]1CN([C@@H](C)CO)C(=O)c2cccc(NC(=O)Nc3ccc(C(F)(F)F)cc3)c2O[C@H]1CN(C)Cc1ccc(Cl)c(Cl)c1 | 29.3% |
| C[C@@H]1CN([C@H](C)CO)C(=O)c2cc(C#CCN(C)C)cnc2O[C@H]1CN(C)S(=O)(=O)c1cn(C)cn1 | 6.63% |
| C[C@@H]1CN([C@@H](C)CO)C(=O)CCCn2nncc2CO[C@H]1CN(C)Cc1ccccc1 | 6.88% |
| C[C@H]1CN([C@@H](C)CO)C(=O)c2ccccc2-c2ccccc2CO[C@@H]1CN(C)Cc1ccc(Cl)c(Cl)c1 | 33.1% |
| C[C@@H]1CN([C@H](C)CO)S(=O)(=O)c2ccc(-c3ccc(C#N)cc3)cc2O[C@H]1CN(C)C | 0.541% |
| Cc1cccc(C)c1-n1nnnc1C1(C)CCC(=O)N1Cc1cccs1 (centres undefined) | -13% |
| Cc1ccc(-n2ncc3c2CC(C)(C)CC3NC(=O)CCCN2CCCC2=O)cc1 (centres undefined) | -13.3% |
| CCN(CC)CCn1c(=N)n(CC(O)COc2ccccc2)c2ccccc21 (centres undefined) | -12.7% |
| COCCNc1nc(Oc2cncc(Cl)c2)c2sccc2n1 | 9.21% |
| Cc1ccc(C)c(S(=O)(=O)Nc2ccc(C(=O)N3CCC3)cc2)c1 | 10.9% |
| N#Cc1cccnc1Nc1cccc(Cl)c1 | 0.724% |
| Cc1nc2ccccc2c(=O)n1/N=C/c1ccc(N(C)C)cc1 | -0.341% |
| Cc1noc(C)c1NC(=O)N(C)C[C@H]1Oc2c(NC(=O)C3CCCCC3)cccc2C(=O)N([C@H](C)CO)C[C@@H]1C | -7.5% |
| C[C@@H]1CN([C@H](C)CO)C(=O)c2cc(C#CCc3ccccc3)cnc2O[C@H]1CN(C)C(=O)C1CCC1 | 23.1% |
| CN(C(=O)COC(=O)c1cccs1)c1ccccc1 | -7.76% |
| CCOC(=O)c1sc(NC(C)=O)nc1-c1ccccc1 | -5.44% |
| O=C(O)C(Cc1ccc(O)cc1)N1C(=O)c2ccccc2C1=O (centres undefined) | -3.37% |
| CCOc1ccccc1Nc1cc2n(c(=O)n1)CCc1cc(OC)c(OC)cc1-2 | -4.8% |
| COC(=O)c1cccc(-n2c(=O)n(Cc3ccccc3)c(=O)c3[nH]cnc32)c1C | 0.767% |

| SMILES | activation |
| --- | --- |
| O=C(O)c1ccc(S(=O)(=O)N2CCC3(CC2)CC(=O)c2ccccc2O3)cc1 | -15% |
| CCOC(=O)c1c(C)[nH]c(C(=O)COC(=O)c2cnccn2)c1C | 14% |
| COc1ccc(N/C=C/C(=O)c2ccc(Cl)cc2)cc1 | 48.8% |
| CCOc1ncccc1C(=O)Nc1ccc(S(=O)(=O)Nc2nc(C)cc(C)n2)cc1 | -2.86% |
| COc1cc2ccc(CC(=O)O)cc2cc1OC | 3.11% |
| C[C@H](O)[C@@H]1CN2CCc3ccc(-c4ccc5c(c4)OCO5)cc3[C@@H]2C[C@@H]1N(C)C(=O)c1cccc(Cl)c1 | -6.37% |
| CC(O)c1nc2ccc(Cc3ccc4nc(C(C)O)[nH]c4c3)cc2[nH]1 (centres undefined) | 6.67% |
| O=C(Cc1csc(NC(=O)c2ccccc2)n1)NO | 4.16% |
| Cc1ccc(-c2csc(NC(=O)CCCc3cccs3)n2)cc1 | -13.3% |
| CCc1c(C(=O)Nc2ccc(C)c(C)c2)[nH]c(C)c1C(C)=O | -2.69% |
| CC(=O)Nc1ccc(-c2ccnc3c2CC(C)(C(=O)Nc2cccc(OC(F)(F)F)c2)O3)cc1 (centres undefined) | -18% |
| CCSc1ncnc2c(C#N)c3n(c12)CCCCC3 | -23.6% |
| CN1CCCC1CCNC1C2CC3CC(C2)CC1C3 (centres undefined) | 10.6% |
| Cc1c(C(=O)N(C)CCc2cnn(C)c2)oc2c(F)cccc12 | -6.35% |
| COC(=O)C[C@@H]1OC[C@H](C(C)C)N1S(=O)(=O)c1ccc(C)cc1 | -4.61% |
| Cc1ccc(-n2nc3c(c2NC(=O)C2CC2)CS(=O)(=O)C3)cc1 | -70.2% |
| CCc1cc(=O)oc2c(CNCc3ccc(OC)cc3OC)c(O)c(Cl)cc12 | 3.11% |
| CN1CCN(c2ccc(NC(=O)c3ccc(Oc4ccccc4)cc3)cc2)CC1 | 12.1% |
| COc1ccc(S(=O)(=O)N2CCCCC2)cc1NC(=O)C1CCCC1 | 13.5% |
| N#Cc1cnn2c(C(F)(F)F)cc(-c3ccccc3)nc12 | -6.6% |
| CCCCc1nnc2c(N(C)S(=O)(=O)c3ccccc3)nc3ccccc3n12 | 26.2% |
| O=C(CCn1nc(-c2ccc(Cl)cc2)ccc1=O)NCCCN1CCCCCC1 | -10.3% |
| Cc1cc(-c2ccc(Cl)cc2)n2nc(C)cc2n1 | 9.9% |
| COc1ccc(-n2c3c(c(=O)[nH]c2=O)C(NS(=O)(=O)c2ccc(Cl)cc2)(C(F)(F)F)C(=O)N3)cc1 (centres undefined) | -6.54% |
| CCOc1cccc2cc(C(=O)Nc3cc(C)on3)c(=O)oc12 | -5.12% |
| CC(=O)Cc1nsc(NC(=O)c2ccc(-c3cccc(Cl)c3)o2)n1 | 13.1% |

| SMILES | activation |
| --- | --- |
| CCOc1ccc(CCNC(=O)c2cc(C)on2)cc1OCC | 17.1% |
| O=C(NCCc1ccccc1)c1cc(-c2ccc3c(c2)OCO3)on1 | -11.9% |
| CC(=O)c1cccc(NC2c3ncccc3C(=O)N2Cc2ccco2)c1 (centres undefined) | 5.07% |
| COC(C)(C)c1cc(C(C)(C)C)nc(N)n1 | -4.56% |
| O=C(O)CCN1c2ccccc2Sc2ccccc21 | -13.1% |
| CC1=NN(C(N)=S)C(=O)C1N=Nc1ccccc1C (centres undefined) | -12.7% |
| O=c1cc(-c2cccc(Br)c2)nc(-c2ccccc2F)o1 | 18.6% |
| COc1cccc(-c2nnn(CC(=O)O)n2)c1 | -2.57% |
| C1CCN(CCCNC2C3CC4CC(C3)CC2C4)C1 (centres undefined) | 5.94% |
| CC(=O)Nc1nc(CC(C)C)cc(-c2ccco2)c1C#N | -11.2% |
| CC(C(=O)N1CCC(C(N)=O)CC1)N(c1ccc(Oc2ccccc2)cc1)S(C)(=O)=O (centres undefined) | 2.24% |
| COc1ccc(C(=O)NCC(=O)OCC(=O)Nc2ccc(C)c(S(=O)(=O)N(C)C)c2)cc1OC | 13.4% |
| c1nc(N2CCOCC2)c2c3c(sc2n1)CCCC3 | 3.5% |
| N#CC1=C(N)Oc2nc(-c3ccccc3)[nH]c2C1c1cccnc1 (centres undefined) | 6.08% |
| CCC(=O)Nc1ccc(C(=O)N/N=C/c2cccnc2)cc1 | -9.47% |
| COc1cc(/C=N/NC(=O)C(C)n2nnc3ccccc32)ccc1O (centres undefined) | 20.6% |
| COc1ccc(N2CCN(S(=O)(=O)c3ccc(-c4cc(C)no4)s3)CC2)cc1 | -0.25% |
| Cc1ccc(S(=O)(=O)N2CCN(C(=O)COC(=O)c3ccc(O)cc3)CC2)c(C)c1 | -21.2% |
| Cc1ccc(C(C)C)c(OCCNCCc2ccccc2)c1 | 296% |
| Cc1nn(-c2ccccc2)c2c1C(O)CC(C)(C)C2 (centres undefined) | 8.92% |
| CC/C(O)=C1\C(=O)CC(c2ccccc2)CC1=NC(C)C (centres undefined) | -3.66% |
| CCc1ccc(OCC(=O)NC(=S)Nc2ccc(C)cc2C)c(Br)c1 | -3.07% |
| COc1ccc(CCNC(=O)COC(=O)c2cncc(Br)c2)cc1OC | -8.17% |
| CCOC(=O)C1=NN(C(=O)Nc2cccc(C(F)(F)F)c2)C2C(=O)N(c3cccc(C(F)(F)F)c3)C(=O)C12 (centres undefined) | -8.05% |
| C[C@@H]1CC2=C(C(=O)OC(C)(C)O2)[C@H](c2ccc(Cl)cc2)O1 | 14.6% |
| Cn1c(=O)c(=O)n(C)c2cc(S(=O)(=O)N3CCN(c4ccc(F)cc4)CC3)ccc21 | -6.48% |

| SMILES | activation |
| --- | --- |
| COc1ccc(C2=NOC(C(=O)NCc3ccccn3)C2)cc1OC (centres undefined) | -18.3% |
| COc1ccc(-c2cnc(N)nc2-c2ccc(OC)cc2)cc1 | -4.31% |
| CCOc1ccc(CCNC(=O)COC(=O)c2cccnc2SC)cc1OCC | 9.47% |
| CC(C)c1ccc2oc(=O)cc(CN3CCCCC3)c2c1 | 3.9% |
| CC1=C(C(=O)N2CCOCC2)CC(CC(=O)NCCCN(C)C)C(=O)N1CCCN1CCCC1=O (centres undefined) | 0.538% |
| COc1ccc(CCN=C(N)NS(=O)(=O)c2ccc(C)c(C)c2)cc1OC | 5.18% |
| O=C(N1CCOCC1)N1CCN(c2ccccn2)CC1 | 11.2% |
| CC1CC(C)CN(CC(O)COCc2ccccc2F)C1 (centres undefined) | -3.98% |
| CCN(Cc1ccncc1)C(=O)c1cccc(S(=O)(=O)N2CCCCC2)c1 | 7.23% |
| COc1ccc(N2CCN(C(c3cccs3)C(C)NC(=O)C(=O)N3CCOCC3)CC2)cc1 (centres undefined) | 49.4% |
| O=C(NNC1CCN(Cc2ccccc2)CC1)c1ccccc1 | -7.54% |
| CN(Cc1ccc(OCC(O)CN(C)Cc2ccccc2)cc1)Cc1nccn1C (centres undefined) | 6.67% |
| CC(NC1CCN(Cc2ccccc2)CC1)c1ccc(F)cc1 (centres undefined) | -0.389% |
| CC(Oc1ccccc1Cl)C(=O)Nc1ccc(S(=O)(=O)Nc2nccs2)cc1 (centres undefined) | 2.94% |
| CCNc1nc(NC(C)CC)nc(ON=C(C)C)n1 (centres undefined) | 7.53% |
| Cc1cc(=O)oc2c3c(cc(OCC(=O)NC(C)C)c12)OC(C)(C)CC3 | 2.56% |
| O=C(O)COc1ccc2c3c(c(=O)oc2c1)CCC3 | 2.84% |
| O=c1[nH]c2ccccc2nc1-c1nnnn1C1CCCC1 | 11.3% |
| CCOc1ccc(OCCC(=O)N(CC)CC(=O)NCc2cccs2)cc1 | -7.63% |
| CC(O)c1nc2ccccc2n1C1CCCCC1 (centres undefined) | -9.74% |
| COc1ccc(N2C(=O)CC(Sc3nc(C)cc(C)c3C#N)C2=O)cc1 (centres undefined) | -7.36% |
| COc1cc(C(=O)Nc2cc(C(F)(F)F)ccc2N2CCOCC2)ccc1OCC(=O)N1CCOCC1 | 0.175% |
| O=C(Nc1ccccc1Oc1ccsc1C(=O)O)c1ccccc1F | 3.53% |
| Cc1cc(C)nc(NC(N)=NCCc2c[nH]c3ccccc23)n1 | -15.7% |
| CCOC(=O)c1[nH]cnc1C(=O)NC(C)C | -12.7% |
| O=C1c2[nH]nc(-c3ccccc3)c2C(c2ccccc2)N1c1ccccc1 (centres undefined) | 9.7% |
